# Test results from publication PMC7862700, “An all-to-all approach to the identification of sequence-specific readers for epigenetic DNA modifications on cytosine”.
# Assays:
# Experiment in all cases: DAPPL (digital affinity profiling via proximity ligation, sequencing); 10 mM Tris-HCl pH 7.5, 50 mM NaCl, 1 mM DTT, 4% glycerol, room temperature, 30 min; GST-TFs on glutathione beads, 16-mer random dsDNA library, 0.1% formaldehyde crosslink after washing; high values mean tight binding
# FLI1 = molecular target: T1, FLI1 (Homo sapiens, UniProt Q01543 1-452); conditions: protein: recombinant; tags: N-terminal GST; dsDNA, one strand shown
# T1 sequence: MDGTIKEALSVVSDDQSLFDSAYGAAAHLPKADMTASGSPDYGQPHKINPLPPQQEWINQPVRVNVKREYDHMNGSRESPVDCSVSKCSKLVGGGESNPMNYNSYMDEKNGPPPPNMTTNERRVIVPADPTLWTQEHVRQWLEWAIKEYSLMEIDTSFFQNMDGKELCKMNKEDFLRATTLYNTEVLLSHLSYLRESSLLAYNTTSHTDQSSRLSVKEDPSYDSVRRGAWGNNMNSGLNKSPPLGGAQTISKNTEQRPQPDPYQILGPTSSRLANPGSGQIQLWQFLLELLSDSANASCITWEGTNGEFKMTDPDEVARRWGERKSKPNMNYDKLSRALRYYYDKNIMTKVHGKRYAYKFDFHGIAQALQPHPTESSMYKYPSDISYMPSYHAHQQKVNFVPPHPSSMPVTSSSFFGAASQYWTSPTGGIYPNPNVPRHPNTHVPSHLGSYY
# Method in brief: (§1)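 GST fusions of human transcription factors were expressed in yeast and captured with glutathione beads. Once given DNA barcodes and pooled alongside a tag-only sample, they were incubated for 30 min at room temperature with 200 nmole of a random double-stranded 16-mer DNA library in Tris/NaCl/DTT/glycerol buffer, then washed, crosslinked (0.1% formaldehyde), proximity-ligated, PCR-amplified and sequenced on an Illumina NextSeq500. The binding signal of each hexamer is its read frequency for a factor divided by its frequency for the tag-only sample.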
# ELK1 = molecular target: T2, ELK1 (Homo sapiens, UniProt P19419 1-428); conditions: protein: recombinant; tags: N-terminal GST; dsDNA, one strand shown
# T2 sequence: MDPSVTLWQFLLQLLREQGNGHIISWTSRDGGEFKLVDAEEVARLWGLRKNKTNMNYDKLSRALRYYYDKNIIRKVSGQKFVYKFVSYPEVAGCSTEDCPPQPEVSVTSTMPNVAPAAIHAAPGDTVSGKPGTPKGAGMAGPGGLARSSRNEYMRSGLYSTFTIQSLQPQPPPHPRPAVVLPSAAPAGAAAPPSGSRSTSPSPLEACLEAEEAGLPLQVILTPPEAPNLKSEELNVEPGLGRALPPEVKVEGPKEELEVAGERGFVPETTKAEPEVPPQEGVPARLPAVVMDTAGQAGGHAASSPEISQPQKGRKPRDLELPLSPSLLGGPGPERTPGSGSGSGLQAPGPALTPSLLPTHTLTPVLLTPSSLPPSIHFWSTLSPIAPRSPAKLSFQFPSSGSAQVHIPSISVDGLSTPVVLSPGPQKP
# Method in brief: as §1
# GABPA = molecular target: T3, GABPA (Homo sapiens, UniProt Q06546 1-454); conditions: protein: recombinant; tags: N-terminal GST; dsDNA, one strand shown
# T3 sequence: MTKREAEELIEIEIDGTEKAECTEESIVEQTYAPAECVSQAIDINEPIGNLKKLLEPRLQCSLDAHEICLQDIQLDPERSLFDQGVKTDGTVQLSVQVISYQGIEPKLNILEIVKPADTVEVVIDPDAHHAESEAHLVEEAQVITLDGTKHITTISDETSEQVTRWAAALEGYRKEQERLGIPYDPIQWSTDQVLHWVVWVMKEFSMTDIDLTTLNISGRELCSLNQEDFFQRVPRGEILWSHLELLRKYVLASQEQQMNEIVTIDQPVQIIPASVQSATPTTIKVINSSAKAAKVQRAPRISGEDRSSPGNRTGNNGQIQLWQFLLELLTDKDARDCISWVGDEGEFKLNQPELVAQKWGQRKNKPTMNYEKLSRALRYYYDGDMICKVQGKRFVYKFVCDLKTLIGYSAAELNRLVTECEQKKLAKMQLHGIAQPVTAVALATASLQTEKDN
# Method in brief: as §1
# ERG = molecular target: T4, ERG (Homo sapiens, UniProt P11308 1-479); conditions: protein: recombinant; tags: N-terminal GST; dsDNA, one strand shown
# T4 sequence: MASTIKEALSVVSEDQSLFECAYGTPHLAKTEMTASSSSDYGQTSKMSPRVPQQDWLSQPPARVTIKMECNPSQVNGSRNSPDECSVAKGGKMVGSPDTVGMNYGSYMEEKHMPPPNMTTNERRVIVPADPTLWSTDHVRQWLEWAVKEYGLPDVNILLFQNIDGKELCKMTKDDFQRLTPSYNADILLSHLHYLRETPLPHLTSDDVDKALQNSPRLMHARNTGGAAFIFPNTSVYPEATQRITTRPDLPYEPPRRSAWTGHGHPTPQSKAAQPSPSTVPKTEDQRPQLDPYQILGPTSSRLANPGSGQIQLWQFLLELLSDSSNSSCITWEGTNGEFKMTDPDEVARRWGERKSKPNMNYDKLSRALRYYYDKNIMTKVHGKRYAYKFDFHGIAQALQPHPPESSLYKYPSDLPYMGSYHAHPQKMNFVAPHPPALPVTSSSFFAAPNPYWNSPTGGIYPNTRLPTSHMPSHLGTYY
# Method in brief: as §1
# ELF1 = ELF1 (Homo sapiens, UniProt P32519 1-619); conditions: protein: recombinant; tags: N-terminal GST; dsDNA, one strand shown
# Method in brief: as §1
# EHF = molecular target: T5, EHF (Homo sapiens, UniProt Q9NZC4 1-300); conditions: protein: recombinant; tags: N-terminal GST; dsDNA, one strand shown
# T5 sequence: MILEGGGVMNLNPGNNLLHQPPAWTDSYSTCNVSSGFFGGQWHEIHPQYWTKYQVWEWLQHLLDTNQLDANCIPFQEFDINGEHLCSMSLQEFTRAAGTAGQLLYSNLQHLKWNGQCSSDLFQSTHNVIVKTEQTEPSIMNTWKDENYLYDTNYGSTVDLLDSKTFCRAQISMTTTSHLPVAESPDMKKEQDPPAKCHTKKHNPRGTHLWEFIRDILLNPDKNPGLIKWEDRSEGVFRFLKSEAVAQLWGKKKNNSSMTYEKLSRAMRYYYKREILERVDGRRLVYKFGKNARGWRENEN
# Method in brief: as §1
# SPI1 = SPI1 (Homo sapiens, UniProt P17947 1-270); conditions: protein: recombinant; tags: N-terminal GST; dsDNA, one strand shown
# Method in brief: as §1
# SPIB = SPIB (Homo sapiens, UniProt Q01892 1-262); conditions: protein: recombinant; tags: N-terminal GST; dsDNA, one strand shown
# Method in brief: as §1
# ELK3 = molecular target: T6, ELK3 (Homo sapiens, UniProt P41970 1-407); conditions: protein: recombinant; tags: N-terminal GST; dsDNA, one strand shown
# T6 sequence: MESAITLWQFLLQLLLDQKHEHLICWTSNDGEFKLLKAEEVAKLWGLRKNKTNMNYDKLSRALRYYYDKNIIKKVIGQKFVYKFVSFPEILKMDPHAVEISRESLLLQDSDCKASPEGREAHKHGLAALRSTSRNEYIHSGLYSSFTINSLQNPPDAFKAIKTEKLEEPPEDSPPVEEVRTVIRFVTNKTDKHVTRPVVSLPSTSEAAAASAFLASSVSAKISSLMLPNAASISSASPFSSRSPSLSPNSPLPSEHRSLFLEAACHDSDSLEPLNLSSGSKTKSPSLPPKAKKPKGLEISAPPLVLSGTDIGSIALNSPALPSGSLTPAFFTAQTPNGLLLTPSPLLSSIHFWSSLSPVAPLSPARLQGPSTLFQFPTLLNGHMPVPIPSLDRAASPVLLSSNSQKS
# Method in brief: as §1
# FEV = molecular target: T7, FEV (Homo sapiens, UniProt Q99581 1-238); conditions: protein: recombinant; tags: N-terminal GST; dsDNA, one strand shown
# T7 sequence: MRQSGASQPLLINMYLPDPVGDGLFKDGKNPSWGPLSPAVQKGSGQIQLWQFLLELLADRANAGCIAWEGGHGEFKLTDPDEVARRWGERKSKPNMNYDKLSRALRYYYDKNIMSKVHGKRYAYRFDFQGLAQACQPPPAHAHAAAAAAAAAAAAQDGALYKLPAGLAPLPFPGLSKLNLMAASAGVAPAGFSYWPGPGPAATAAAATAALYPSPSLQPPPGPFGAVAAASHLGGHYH
# Method in brief: as §1
# ETV5 = ETV5 (Homo sapiens, UniProt P41161 1-510); conditions: protein: recombinant; tags: N-terminal GST; dsDNA, one strand shown
# Method in brief: as §1
# HSF1 = HSF1 (Homo sapiens, UniProt Q00613 1-529); conditions: protein: recombinant; tags: N-terminal GST; chain copies: 3; dsDNA, one strand shown
# Method in brief: as §1
# SPIC = molecular target: T8, SPIC (Homo sapiens, UniProt Q8N5J4 1-248); conditions: protein: recombinant; tags: N-terminal GST; dsDNA, one strand shown
# T8 sequence: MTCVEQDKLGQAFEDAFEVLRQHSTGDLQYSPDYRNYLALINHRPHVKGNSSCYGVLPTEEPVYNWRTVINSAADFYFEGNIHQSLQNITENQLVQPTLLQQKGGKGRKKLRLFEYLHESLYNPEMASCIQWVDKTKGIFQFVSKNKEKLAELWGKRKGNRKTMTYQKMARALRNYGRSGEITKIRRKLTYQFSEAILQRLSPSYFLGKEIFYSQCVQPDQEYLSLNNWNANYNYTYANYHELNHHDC
# Method in brief: as §1
# ELF4 = ELF4 (Homo sapiens, UniProt Q99607 1-663); conditions: protein: recombinant; tags: N-terminal GST; dsDNA, one strand shown
# Method in brief: as §1
# ELK4 = molecular target: T9, ELK4 (Homo sapiens, UniProt P28324-2 1-405); conditions: protein: recombinant; tags: N-terminal GST; dsDNA, one strand shown
# T9 sequence: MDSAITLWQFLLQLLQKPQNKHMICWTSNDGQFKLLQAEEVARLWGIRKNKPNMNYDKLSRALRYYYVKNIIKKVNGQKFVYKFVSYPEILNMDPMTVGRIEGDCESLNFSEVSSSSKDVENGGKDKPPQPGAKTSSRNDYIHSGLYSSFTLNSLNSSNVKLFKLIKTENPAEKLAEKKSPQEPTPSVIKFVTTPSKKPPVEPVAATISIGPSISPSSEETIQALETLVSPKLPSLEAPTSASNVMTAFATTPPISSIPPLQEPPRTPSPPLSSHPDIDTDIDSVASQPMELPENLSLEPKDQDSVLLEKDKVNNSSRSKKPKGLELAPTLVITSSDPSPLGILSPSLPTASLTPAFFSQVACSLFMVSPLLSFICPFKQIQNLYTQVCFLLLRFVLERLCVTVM
# Method in brief: as §1
# ETV2 = molecular target: T10, ETV2 (Homo sapiens, UniProt O00321 1-342); conditions: protein: recombinant; tags: N-terminal GST; dsDNA, one strand shown
# T10 sequence: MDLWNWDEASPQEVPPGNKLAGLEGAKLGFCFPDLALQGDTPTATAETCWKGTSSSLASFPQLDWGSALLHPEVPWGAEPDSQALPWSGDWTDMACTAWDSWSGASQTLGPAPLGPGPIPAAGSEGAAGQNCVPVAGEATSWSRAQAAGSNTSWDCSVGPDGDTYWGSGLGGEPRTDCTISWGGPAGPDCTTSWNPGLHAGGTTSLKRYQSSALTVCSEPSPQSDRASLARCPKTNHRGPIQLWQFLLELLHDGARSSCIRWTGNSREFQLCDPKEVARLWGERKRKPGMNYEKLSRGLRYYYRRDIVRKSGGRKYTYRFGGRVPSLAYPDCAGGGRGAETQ
# Method in brief: as §1
# ELF3 = molecular target: T11, ELF3 (Homo sapiens, UniProt P78545 1-371); conditions: protein: recombinant; tags: N-terminal GST; dsDNA, one strand shown
# T11 sequence: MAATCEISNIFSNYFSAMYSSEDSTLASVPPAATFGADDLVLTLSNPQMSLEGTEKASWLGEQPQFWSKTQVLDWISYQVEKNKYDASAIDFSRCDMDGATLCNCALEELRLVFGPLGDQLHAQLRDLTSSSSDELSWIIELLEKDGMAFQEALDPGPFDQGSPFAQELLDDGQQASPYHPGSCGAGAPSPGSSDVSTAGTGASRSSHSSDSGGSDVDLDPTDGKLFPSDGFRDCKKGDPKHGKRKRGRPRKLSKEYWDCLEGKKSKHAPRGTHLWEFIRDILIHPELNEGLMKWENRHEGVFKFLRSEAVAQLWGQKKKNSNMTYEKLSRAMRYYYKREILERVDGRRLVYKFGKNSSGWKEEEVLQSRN
# Method in brief: as §1
# CRX = CRX (Homo sapiens, UniProt O43186 1-299); conditions: protein: recombinant; tags: N-terminal GST; dsDNA, one strand shown
# Method in brief: as §1
# ETV1 = ETV1 (Homo sapiens, UniProt P50549 1-477); conditions: protein: recombinant; tags: N-terminal GST; dsDNA, one strand shown
# Method in brief: as §1
# Sequence of ELF4 (Q99607 whole entry): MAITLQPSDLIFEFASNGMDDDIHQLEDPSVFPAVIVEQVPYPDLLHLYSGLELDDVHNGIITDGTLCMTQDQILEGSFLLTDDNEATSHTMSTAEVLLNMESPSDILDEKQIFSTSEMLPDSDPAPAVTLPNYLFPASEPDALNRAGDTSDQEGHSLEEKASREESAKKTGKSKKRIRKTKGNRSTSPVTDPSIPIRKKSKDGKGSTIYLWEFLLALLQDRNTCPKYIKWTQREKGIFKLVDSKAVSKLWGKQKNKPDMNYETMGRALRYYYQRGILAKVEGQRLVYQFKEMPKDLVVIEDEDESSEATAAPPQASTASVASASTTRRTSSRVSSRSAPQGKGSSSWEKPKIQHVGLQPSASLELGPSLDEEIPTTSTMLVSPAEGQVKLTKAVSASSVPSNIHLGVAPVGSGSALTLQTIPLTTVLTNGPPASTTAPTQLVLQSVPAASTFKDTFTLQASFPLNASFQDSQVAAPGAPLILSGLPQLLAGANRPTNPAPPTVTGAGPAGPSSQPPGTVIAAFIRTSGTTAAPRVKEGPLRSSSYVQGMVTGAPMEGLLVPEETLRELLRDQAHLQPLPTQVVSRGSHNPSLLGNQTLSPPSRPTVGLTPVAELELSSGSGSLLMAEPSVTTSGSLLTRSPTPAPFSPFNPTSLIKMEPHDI
# Sequence of ELF1 (P32519 whole entry): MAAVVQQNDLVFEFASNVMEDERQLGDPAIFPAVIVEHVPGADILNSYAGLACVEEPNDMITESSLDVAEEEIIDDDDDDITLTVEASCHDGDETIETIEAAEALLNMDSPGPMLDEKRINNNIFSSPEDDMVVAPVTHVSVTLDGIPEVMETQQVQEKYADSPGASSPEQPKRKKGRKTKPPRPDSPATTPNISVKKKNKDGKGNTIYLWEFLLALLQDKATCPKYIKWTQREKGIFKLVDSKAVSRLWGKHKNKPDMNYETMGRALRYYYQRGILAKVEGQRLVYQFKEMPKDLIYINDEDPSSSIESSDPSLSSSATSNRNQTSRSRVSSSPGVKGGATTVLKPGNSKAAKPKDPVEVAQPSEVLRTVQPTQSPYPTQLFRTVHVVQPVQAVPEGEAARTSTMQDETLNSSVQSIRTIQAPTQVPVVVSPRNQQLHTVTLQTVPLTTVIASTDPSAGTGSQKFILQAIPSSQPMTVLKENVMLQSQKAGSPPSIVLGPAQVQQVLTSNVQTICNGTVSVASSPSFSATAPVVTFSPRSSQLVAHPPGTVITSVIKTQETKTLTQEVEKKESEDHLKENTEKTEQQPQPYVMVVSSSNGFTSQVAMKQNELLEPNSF
# Sequence of HSF1 (Q00613 whole entry): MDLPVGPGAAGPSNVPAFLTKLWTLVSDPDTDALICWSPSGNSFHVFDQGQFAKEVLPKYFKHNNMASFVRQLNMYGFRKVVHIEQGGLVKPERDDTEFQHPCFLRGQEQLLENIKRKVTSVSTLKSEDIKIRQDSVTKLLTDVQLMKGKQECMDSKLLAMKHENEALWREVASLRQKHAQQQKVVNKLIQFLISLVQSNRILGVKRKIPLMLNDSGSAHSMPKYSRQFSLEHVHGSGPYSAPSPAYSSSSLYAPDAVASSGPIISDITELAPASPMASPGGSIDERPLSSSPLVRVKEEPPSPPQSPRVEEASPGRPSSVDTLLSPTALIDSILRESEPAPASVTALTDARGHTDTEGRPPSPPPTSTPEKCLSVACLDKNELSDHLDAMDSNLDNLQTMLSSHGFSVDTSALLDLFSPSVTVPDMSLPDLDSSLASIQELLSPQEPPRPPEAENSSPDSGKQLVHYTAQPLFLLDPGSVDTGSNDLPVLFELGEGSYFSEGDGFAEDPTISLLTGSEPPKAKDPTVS
# Sequence of ETV5 (P41161 whole entry): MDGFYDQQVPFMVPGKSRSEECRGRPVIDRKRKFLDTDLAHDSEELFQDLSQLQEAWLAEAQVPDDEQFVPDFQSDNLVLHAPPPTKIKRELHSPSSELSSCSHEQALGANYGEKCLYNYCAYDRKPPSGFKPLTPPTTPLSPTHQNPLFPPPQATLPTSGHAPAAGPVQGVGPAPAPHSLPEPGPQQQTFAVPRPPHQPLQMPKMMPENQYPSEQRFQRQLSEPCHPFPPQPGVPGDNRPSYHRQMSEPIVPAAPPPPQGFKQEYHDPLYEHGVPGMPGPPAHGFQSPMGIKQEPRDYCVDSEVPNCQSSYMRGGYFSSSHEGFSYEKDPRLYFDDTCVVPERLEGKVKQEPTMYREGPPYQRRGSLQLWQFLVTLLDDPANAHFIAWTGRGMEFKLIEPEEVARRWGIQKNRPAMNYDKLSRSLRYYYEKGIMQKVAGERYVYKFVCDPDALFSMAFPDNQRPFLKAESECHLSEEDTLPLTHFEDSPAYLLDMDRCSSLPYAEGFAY
# Sequence of ETV1 (P50549 whole entry): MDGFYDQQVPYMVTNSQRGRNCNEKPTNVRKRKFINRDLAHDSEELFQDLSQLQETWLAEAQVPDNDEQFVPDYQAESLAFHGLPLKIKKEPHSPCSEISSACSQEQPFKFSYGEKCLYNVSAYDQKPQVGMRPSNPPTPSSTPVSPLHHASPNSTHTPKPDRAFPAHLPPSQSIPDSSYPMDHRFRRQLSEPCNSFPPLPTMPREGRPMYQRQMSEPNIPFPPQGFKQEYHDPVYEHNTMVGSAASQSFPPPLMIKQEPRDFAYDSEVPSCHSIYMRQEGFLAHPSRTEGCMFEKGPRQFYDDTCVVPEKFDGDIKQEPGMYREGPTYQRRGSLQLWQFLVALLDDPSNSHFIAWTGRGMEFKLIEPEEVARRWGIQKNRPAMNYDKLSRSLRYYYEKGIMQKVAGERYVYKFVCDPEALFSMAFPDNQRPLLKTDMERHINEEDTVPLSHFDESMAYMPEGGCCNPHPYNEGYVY
# Sequence of SPIB (Q01892 whole entry): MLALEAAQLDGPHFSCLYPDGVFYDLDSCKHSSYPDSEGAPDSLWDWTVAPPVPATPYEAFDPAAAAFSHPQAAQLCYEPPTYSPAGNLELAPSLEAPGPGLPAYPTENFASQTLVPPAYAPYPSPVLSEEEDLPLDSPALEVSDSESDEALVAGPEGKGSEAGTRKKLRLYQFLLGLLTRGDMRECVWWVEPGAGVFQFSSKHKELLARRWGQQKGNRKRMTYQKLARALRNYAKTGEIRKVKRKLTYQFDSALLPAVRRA
# Sequence of CRX (O43186 whole entry): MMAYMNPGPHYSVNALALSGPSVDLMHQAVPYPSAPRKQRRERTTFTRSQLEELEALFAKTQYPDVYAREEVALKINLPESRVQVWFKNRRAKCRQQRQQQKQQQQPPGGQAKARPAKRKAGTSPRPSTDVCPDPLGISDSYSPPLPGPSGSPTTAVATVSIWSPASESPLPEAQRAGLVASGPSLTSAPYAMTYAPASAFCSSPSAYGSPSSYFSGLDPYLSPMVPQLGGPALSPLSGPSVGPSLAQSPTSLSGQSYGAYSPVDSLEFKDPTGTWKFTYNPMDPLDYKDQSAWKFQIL
sequence,measurement,setting,value
TTTAAC,binding signal,FLI1,"1.18 fold enrichment (6-mer frequency, TF over GST control)"
same,binding signal,ELK1,"1.16 fold enrichment (6-mer frequency, TF over GST control)"
same,binding signal,GABPA,"1.08 fold enrichment (6-mer frequency, TF over GST control)"
same,binding signal,ERG,"1.13 fold enrichment (6-mer frequency, TF over GST control)"
same,binding signal,ELF1,"1.21 fold enrichment (6-mer frequency, TF over GST control)"
same,binding signal,EHF,"1.1 fold enrichment (6-mer frequency, TF over GST control)"
same,binding signal,SPI1,"1.19 fold enrichment (6-mer frequency, TF over GST control)"
same,binding signal,SPIB,"1.14 fold enrichment (6-mer frequency, TF over GST control)"
same,binding signal,ELK3,"1.21 fold enrichment (6-mer frequency, TF over GST control)"
same,binding signal,FEV,"1.09 fold enrichment (6-mer frequency, TF over GST control)"
same,binding signal,ETV5,"1.12 fold enrichment (6-mer frequency, TF over GST control)"
same,binding signal,HSF1,"1.22 fold enrichment (6-mer frequency, TF over GST control)"
same,binding signal,SPIC,"1.23 fold enrichment (6-mer frequency, TF over GST control)"
same,binding signal,ELF4,"1.14 fold enrichment (6-mer frequency, TF over GST control)"
same,binding signal,ELK4,"1.13 fold enrichment (6-mer frequency, TF over GST control)"
same,binding signal,ETV2,"1.24 fold enrichment (6-mer frequency, TF over GST control)"
same,binding signal,ELF3,"1.15 fold enrichment (6-mer frequency, TF over GST control)"
same,binding signal,CRX,"1.74 fold enrichment (6-mer frequency, TF over GST control)"
same,binding signal,ETV1,"1.18 fold enrichment (6-mer frequency, TF over GST control)"
